These results are taken from PubChem BioAssay (NCI).

About 83,000 compounds went through this panel and 20% of them were active in at least one assay; those are over-represented in the sample as a whole.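 Testing used 96-well plates and a 48-hour single-concentration exposure. Example: -40 means 40% of the starting cells died.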 Unmarked numbers belong to inactive results. The source made the active and inactive calls. How the source made its calls: active means growth percent below 10; inactive means the rest.

Common to all, as to assay: NCI-60 one-dose screen, 48 h (100 = growth as untreated, 0 = no growth, -100 = all killed)
Settings in all cases: 10 µM unless noted

Test [1] relates to SR leukemia.
Test [2] relates to RPMI-8226 leukemia.
Test [3] has as its system OVCAR-8 ovarian.
For test [4], the system named is OVCAR-5 ovarian.
Test [5] has as its system OVCAR-4 ovarian.
The test system of test [6] is SK-OV-3 ovarian.
Test [7] concerns IGROV1 ovarian.
Test [8] deals with OVCAR-3 ovarian.
Test [9] has as its system HS 578T breast.
Test [10] concerns NCI/ADR-RES ovarian.

In the case of `O=C(Nc1cccnc1Nc1ccc(Cl)cc1)c1cn(Cc2cccc(Oc3ccccc3)c2)nn1`, the growth was 21.5% in [1]; 40.9% in test [2]; 53.8% in test [3]; 101% in [4]; 83.9% in test [5]; 53% in test [6]. The growth is 77.6% in [7], 30.7% in [8], 39.9% in [9] and 14.4% in test [10].

With `CNC(=O)c1cc(Oc2ccc3c(c2)sc2nc(-c4ccc(NC(=O)[C@@H](NC(=O)OC)C(C)C)cc4)cn23)ccn1`, the growth is 66.1% in test [1]; 30.3% in test [2]; 34.9% in [3]; 117% in test [4]; 66.4% in [5]; 98% in [6]. For the same compound, the growth in [7] is 82.2%; in test [8], 63.3%; in test [9], 81.6%; in [10], 65.1%.

With `COCCn1cc(-c2nc(-c3c[nH]c4ncccc34)cs2)c2ccccc21`, the growth was 18.4% in test [1]; 43.3% in test [2]; 81% in test [3]; 43.7% in test [4]; 15.2% in [5]; 54.8% in test [6]. Besides, the growth in test [7] was 36%; in [8], 13.6%; in test [9] it was 47.4%; in test [10] it was 69.1%.

With `COc1cc(O)c2c(=O)c3c(CC=C(C)C)cc(OC)c(O)c3oc2c1`, the growth in test [1] was 24.7%; in [2] it was 29.8%; in [3], 26.4%; in test [4], 51.2%; in [5], 52.5%; in test [6] it was 17%. Further, the growth in test [7] was 41.7%; in [8] it was 1.93% (active); in test [9], 36.1%; in [10] it was 16.1%.

`CC(=O)Nc1sc2c(c1-c1nc3ccccc3s1)CNC2`: the growth in [1] was 6% (active); in [2], 19.1%; in test [3] it was 23.4%; in test [4], 41.8%; in test [5] it was 33.4%; in test [6] it was 15.9%. Besides, the growth in test [7] is 13.5%; in test [8], 36.3%; in test [9], 51.3%; in test [10], 23.2%.

On to `CS(=O)(=O)Nc1cc(-c2ccc3ncnc(Nc4ccc(OCc5ccccn5)c(Cl)c4)c3c2)cnc1Cl`, for which the growth in test [1] is -5.01% (active); in test [2], -50.3% (active); in [3] it was 14.4%; in test [4], 12.5%; in test [5], 20.9%; in [6], -27.1% (active). In addition, the growth in test [7] is -30.6% (active); in test [8], -19% (active); in test [9] it was -19.7% (active); in [10], 77.7%.

Take `O=C(NCCN1CCOCC1)OCc1ccc2c(Cl)cc(Cl)c(O)c2n1`: the growth is 68.4% in test [1]; 56.2% in test [2]; 49.2% in [3]; 106% in test [4]; 49.4% in test [5]; 91.8% in test [6]. For the same compound, the growth in [7] was 57.8%; in test [8], 62.1%; in [9] it was 83.1%; in test [10] it was 5.25% (active).

On to `CN(C)CCC(=O)C1CC1`, for which the growth is 97.3% in test [1]; 101% in test [2]; 106% in test [3]; 100% in test [4]; 108% in test [5]; 110% in [6]. For the same compound, the growth in test [7] is 92.3%; in test [8] it was 105%; in test [9], 111%; in [10] it was 98.3%.

For the compound `C#Cc1cccc(NC(=O)C2CCCCN2C(=O)CCl)c1` (stereo not given), the growth is 2.64% [8.25 µM] (active) in test [1]; -38.4% [8.25 µM] (active) in [2]; 2.11% [8.25 µM] (active) in test [3]; -95% [8.25 µM] (active) in test [4]; -66.9% [8.25 µM] (active) in [5]; 33.1% [8.25 µM] in test [6]. The growth is -69.9% [8.25 µM] (active) in test [7], -66.3% [8.25 µM] (active) in test [8], -22.1% [8.25 µM] (active) in [9] and -5.37% [8.25 µM] (active) in [10].

In the case of `Cc1cc(O)cc(-c2nn(C)cc2-c2cc(N3CCOCC3)nc(-c3cccnc3)n2)c1`, the growth in [1] is 15%; in test [2] it was 38.2%; in [3], 47.1%; in [4], 84.6%; in [5], 73.1%; in test [6], 38.5%. The growth in test [7] was 45%; in [8] it was 8.62% (active); in test [9], 20.5%; in test [10], 45.9%.

`O=C(O)c1cn(C2CC2)c2cc(N3CCN(C(=O)N4CCOCC4)CC3)c(F)cc2c1=O`: the growth in test [1] was 116%; in test [2], 108%; in [3] it was 104%; in [4] it was 104%; in [5], 106%; in test [6] it was 100%. For the same compound, the growth in test [7] is 94%; in test [8] it was 109%; in test [9], 119%; in test [10], 105%.

As for `C[C@H](c1nc2ccc(C#N)cc2[nH]1)[C@H]1CC[C@H]2[C@@H]3CCC4=CC(=O)CC[C@]4(C)[C@H]3CC[C@]12C`, the growth in test [1] was 34.6%; in test [2], 20.3%; in [3], 79.6%; in test [4], 85.3%; in test [5], 46%; in test [6] it was 80%. In addition, the growth is 66.9% in test [7], 72.1% in [8], 63.4% in [9] and 67.5% in [10].

With `COc1ccc2c(c1)C(C)Cc1c(ncnc1-n1cnc3cc(C)ccc31)N2C` (stereo not given), the growth in test [1] was -0.883% (active); in test [2], 11.9%; in test [3] it was 9.01% (active); in [4], 78.1%; in test [5], 58.2%; in [6], 19.8%. Besides, the growth was 27.5% in [7], 6.09% (active) in test [8], 36.2% in test [9] and 6.69% (active) in test [10].

Turning to `Cn1c(=O)c2[nH]c(SC/C(=N/O)c3ccc(Br)cc3)nc2n(C)c1=O`, the growth is 60.4% in test [1]; 59.4% in [2]; 26.5% in test [3]; 54.8% in test [4]; 7.77% (active) in test [5]; -33.3% (active) in test [6]. Moreover, the growth is 20.1% in [7], 11.8% in [8], 31.8% in test [9] and 37.1% in [10].

With `C#CCOc1cccc(Nc2ncnc3c2ncn3C2CCN(C(=O)CCl)C2)c1` (stereo not given), the growth in test [1] was -23.8% (active); in test [2] it was -49.8% (active); in test [3], 5.81% (active); in test [4], -88.4% (active); in test [5], -51.7% (active); in test [6] it was 48.4%. Further, the growth is -58.3% (active) in test [7], -90.9% (active) in test [8], 14% in [9] and 15.7% in [10].

For the compound `CCOc1ccc(/C=C/C(=O)c2cccc(OCCCOc3cccc(C(=O)/C=C/c4ccc(OCC)cc4)c3)c2)cc1`, the growth in test [1] was 90.1%; in [2], 93.6%; in [3], 85.9%; in [4] it was 107%; in [5] it was 69.1%; in test [6], 103%. Moreover, the growth in [7] was 78.7%; in [8] it was 85.5%; in [9], 90.2%; in test [10] it was 86.5%.

`Nc1ccc(-c2ccncc2)cc1NC(=O)N1CCCC1`: the growth is 91.8% in [1]; 82.2% in [2]; 85.3% in test [3]; 109% in test [4]; 101% in [5]; 92.2% in [6]. Also, the growth is 99.4% in test [7], 99.3% in test [8], 93.7% in [9] and 81.8% in test [10].

As to `CCOC(=O)CC[C@H](NC(=O)c1ccc(N(C)Cc2cnc3nc(N)nc(N)c3n2)c2ccccc12)C(=O)OCC`, the growth in [1] is 31.8%; in [2], 23%; in test [3], 23.9%; in test [4] it was 55.6%; in [5], 91.1%; in test [6], 50.7%. In addition, the growth in [7] is 24.5%; in test [8] it was 45.4%; in [9], 58%; in [10] it was 39.3%.

Turning to `c1cc(OCCCCCOc2cccc(-c3nc4ccccc4[nH]3)c2)cc(-c2nc3ccccc3[nH]2)c1`, the growth in test [1] was -24.8% (active); in test [2], -47.1% (active); in test [3], 15.7%; in test [4], 1.07% (active); in test [5] it was 8.16% (active); in [6] it was 23.9%. Besides, the growth in test [7] was 10.8%; in test [8], 16.8%; in test [9], 25.3%; in [10], 0.274% (active).

In the case of `COc1cccc(CNc2c3ccccc3nc3ccccc23)c1OC`, the growth was 17.5% in test [1]; 17% in [2]; 39.2% in test [3]; 43% in test [4]; 36.6% in test [5]; 66% in [6]. Further, the growth is 23.2% in test [7], 65.1% in test [8], 64.3% in test [9] and 33.2% in [10].

`Cc1ccc(OCCOCCOCCOc2ccc(C)n(O)c2=S)c(=S)n1O`: the growth in test [1] was 25.6%; in test [2] it was 31.2%; in test [3], 39.3%; in test [4], 38.5%; in test [5] it was 20.5%; in [6], 64.9%. Besides, the growth in test [7] was 72%; in test [8], 15.9%; in test [9] it was 56.3%; in test [10], 16.4%.

On to `O=C(/C=C/c1ccccc1)N(C1CCCCC1)C1CCCCC1`, for which the growth in [1] is 83.8%; in [2] it was 51.8%; in test [3] it was 95%; in test [4], 106%; in test [5] it was 84%; in test [6], 117%. Further, the growth in test [7] was 116%; in test [8] it was 89.6%; in test [9], 90.8%; in test [10], 74.5%.

For `C/C=C1/CN(CCCCC)CC[C@H]1C(=O)c1cc2ccccc2[nH]1`, the growth in test [1] was 98.4%; in [2], 94.9%; in test [3] it was 91.7%; in [4], 96.3%; in test [5], 86.6%; in test [6], 83.3%. Further, the growth in test [7] was 98.5%; in test [8] it was 94%; in [9], 97.3%; in test [10], 93.6%.

For `COCCn1cc(-c2nc(-c3cc4cccnc4n3C)cs2)c2ccccc21`, the growth in test [1] was 10.1%; in test [2], 55.7%; in [3] it was 39%; in test [4], 49%; in test [5], 25.1%; in [6], 58.7%. The growth in test [7] is 43.7%; in [8] it was 31.5%; in [9] it was 61.5%; in test [10] it was 13.3%.

For `COc1ccc(-c2cc(-c3cc(OC)ccc3OC)nc(SCC(C)=O)c2C#N)cc1`, the growth was 32.1% in test [1]; 33.2% in [2]; 80.8% in test [3]; 84.1% in test [4]; 69.6% in test [5]; 59.9% in test [6]. Besides, the growth in [7] is 83.9%; in [8], 66.4%; in test [9], 76.1%; in [10], 52.1%.

As to `CCOC(=O)c1cnn(CC(C)O)c1NC(=O)NCc1cccc(F)c1` (stereo not given), the growth in [1] was 92.1%; in test [2], 90.3%; in [3] it was 106%; in [4], 107%; in [5], 122%; in test [6], 101%. Besides, the growth in [7] is 95.5%; in test [8], 107%; in test [9], 103%; in [10] it was 96.9%.

Regarding `CN1C(=O)/C(=C/c2ccc(C(=O)Nc3ncc(Cc4cccc(C(F)(F)F)c4)s3)cc2)SC1=S`, the growth in test [1] is 52.6%; in test [2], 22.1%; in test [3], 59.8%; in test [4], 60.8%; in test [5] it was 34.4%; in test [6], 50.6%. The growth is 56.7% in test [7], 71.1% in test [8], 63.9% in test [9] and 33.4% in test [10].
